# From PubChem BioAssay
# The source made the active and inactive calls.
# Columns and labels:
# [1] = E. coli DRC41 culture turbidity changes, primary screen, E. coli filamentation inducer project, strain DRC41, OD650, 48 h (AID 1152);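 also: E. coli MC1000 strain DRC41 lacking acrAB efflux pump and sulA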; settings: E. coli DRC41 (acrAB sulA), higher = more signal, called active from +8 up or from −8 down
# [2] = small-molecule binders of probe aLefty1, primary screen, biochemical, small-molecule microarray, 635/667 nm fluorescence (AID 1153); settings: higher = more signal;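 also: score merges spot fluorescence with signal-to-noise ratio from the scanned slide images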
# [3] = PSAC antagonists in infected red cells, primary screen, cell-based, P. falciparum Indochina, OD700, 1 h (AID 1154); settings: P. falciparum Indochina infected RBC osmotic lysis, higher = more signal, called active from +8 up or from −8 down
# [4] = PSAC antagonists in infected red cells, primary screen, cell-based, P. falciparum Indochina, OD700, 2 h (AID 1155);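 also: lysis reports solute entry through the parasite surface anion channel PSAC; channel blockers reduce lysis of infected cells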; settings: P. falciparum Indochina infected erythrocytes, osmotic lysis OD700; higher = more signal, called active from +8 up or from −8 down
# [5] = osmotic lysis modulators in infected erythrocytes, primary screen, PSAC antagonist project, cell-based, P. falciparum Indochina, OD700, 3 h (AID 1156); settings: higher = more signal, called active from +8 up or from −8 down
# [6] = PSAC antagonists in infected red cells, primary screen, cell-based, P. falciparum Indochina, OD700, 18 h (AID 1157); settings: P. falciparum Indochina infected erythrocytes, osmotic lysis OD700, 18 h; higher = more signal, called active from +8 up or from −8 down
# [7] = modulators of S6 phosphorylation in cells, primary screen, cell-based, A549, cytoblot, luminescence, serum-stimulated (AID 1158); settings: A549 phospho-S6 cytoblot, 5 h, higher = more signal;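 also: serum-stimulated A549 lung adenocarcinoma cells; signal is phosphorylated S6 detected by cytoblot immunostaining with HRP secondary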
# [8] = molecular target: NADPH oxidase 2 (Homo sapiens) (UniProt P04839); assay: NOX2-dependent H2O2 signal modulators, primary screen, NOX inhibitor project, cell-based, HEK293-NOX2, PMA-stimulated, Amplex Red fluorescence (AID 1159); settings: 45 min, higher = more signal, called active from +8 up or from −8 down; also: test concentration not given here
# Chain of NADPH oxidase 2 (Homo sapiens) (P04839 whole entry, looked up): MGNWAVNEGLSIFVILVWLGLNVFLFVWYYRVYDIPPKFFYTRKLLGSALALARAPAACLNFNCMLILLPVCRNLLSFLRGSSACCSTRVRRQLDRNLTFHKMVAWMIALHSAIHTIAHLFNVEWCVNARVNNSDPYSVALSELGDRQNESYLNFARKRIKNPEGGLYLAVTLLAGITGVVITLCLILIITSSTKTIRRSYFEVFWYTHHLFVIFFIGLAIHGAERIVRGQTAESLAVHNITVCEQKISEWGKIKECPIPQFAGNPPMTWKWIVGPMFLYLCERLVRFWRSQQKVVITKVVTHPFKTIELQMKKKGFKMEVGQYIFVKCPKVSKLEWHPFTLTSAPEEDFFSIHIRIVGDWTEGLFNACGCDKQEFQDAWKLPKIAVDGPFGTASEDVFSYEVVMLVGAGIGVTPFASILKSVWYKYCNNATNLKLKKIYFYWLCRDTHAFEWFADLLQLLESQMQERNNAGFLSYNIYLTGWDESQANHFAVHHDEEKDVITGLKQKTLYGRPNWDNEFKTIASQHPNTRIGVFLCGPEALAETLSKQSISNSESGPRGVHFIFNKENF
# [9] = molecular target: NADPH oxidase 4 (Homo sapiens) (UniProt Q9NPH5); assay: NOX4-dependent H2O2 signal modulators, primary screen, NOX inhibitor project, cell-based, HEK293-NOX4, tetracycline-induced, Amplex Red fluorescence (AID 1160); settings: 45 min, higher = more signal, called active from +8 up or from −8 down
# Chain of NADPH oxidase 4 (Homo sapiens) (Q9NPH5 whole entry, looked up): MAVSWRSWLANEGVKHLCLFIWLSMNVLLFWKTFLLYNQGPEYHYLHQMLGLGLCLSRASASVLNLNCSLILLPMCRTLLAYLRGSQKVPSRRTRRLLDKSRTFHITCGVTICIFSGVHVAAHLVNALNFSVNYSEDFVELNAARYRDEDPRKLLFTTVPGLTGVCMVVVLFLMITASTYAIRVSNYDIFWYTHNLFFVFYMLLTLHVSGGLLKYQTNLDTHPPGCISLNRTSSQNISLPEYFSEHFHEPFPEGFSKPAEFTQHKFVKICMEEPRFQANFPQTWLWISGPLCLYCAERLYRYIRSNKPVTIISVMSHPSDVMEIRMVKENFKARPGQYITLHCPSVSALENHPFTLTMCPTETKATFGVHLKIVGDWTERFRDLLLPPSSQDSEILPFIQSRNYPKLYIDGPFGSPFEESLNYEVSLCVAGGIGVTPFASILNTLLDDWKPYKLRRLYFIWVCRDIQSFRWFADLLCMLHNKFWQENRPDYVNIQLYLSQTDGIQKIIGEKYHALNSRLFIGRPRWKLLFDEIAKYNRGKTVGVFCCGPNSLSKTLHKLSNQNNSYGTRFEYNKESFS
# [10] = molecular target: NADPH oxidase 5 (Homo sapiens) (UniProt Q96PH1); assay: NOX5-dependent H2O2 signal modulators, primary screen, NOX inhibitor project, cell-based, HEK293-NOX5, Amplex Red fluorescence (AID 1161); settings: HEK293-NOX5, ionomycin, 45 min, higher = more signal
# Chain of NADPH oxidase 5 (Homo sapiens) (Q96PH1 whole entry, looked up): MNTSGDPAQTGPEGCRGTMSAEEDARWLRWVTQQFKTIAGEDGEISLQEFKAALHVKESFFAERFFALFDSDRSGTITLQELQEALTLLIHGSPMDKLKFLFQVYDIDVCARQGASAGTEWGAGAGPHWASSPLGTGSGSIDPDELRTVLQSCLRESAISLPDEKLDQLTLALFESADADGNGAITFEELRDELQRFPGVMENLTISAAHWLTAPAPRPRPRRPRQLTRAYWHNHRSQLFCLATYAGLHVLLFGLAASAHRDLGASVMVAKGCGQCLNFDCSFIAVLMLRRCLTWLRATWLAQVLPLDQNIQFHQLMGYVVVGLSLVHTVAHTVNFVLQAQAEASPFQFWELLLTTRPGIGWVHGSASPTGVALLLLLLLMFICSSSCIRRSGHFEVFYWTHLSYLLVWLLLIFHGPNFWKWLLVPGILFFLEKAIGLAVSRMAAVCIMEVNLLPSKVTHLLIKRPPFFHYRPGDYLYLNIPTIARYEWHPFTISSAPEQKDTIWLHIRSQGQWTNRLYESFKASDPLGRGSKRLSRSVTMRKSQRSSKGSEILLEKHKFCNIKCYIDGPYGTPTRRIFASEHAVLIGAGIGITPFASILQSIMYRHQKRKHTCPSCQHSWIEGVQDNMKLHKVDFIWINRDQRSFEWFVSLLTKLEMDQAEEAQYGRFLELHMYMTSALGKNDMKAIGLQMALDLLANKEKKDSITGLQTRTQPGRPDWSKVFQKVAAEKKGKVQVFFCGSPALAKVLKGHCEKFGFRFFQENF
Structure (SMILES),z-score [1],composite z-score [2],z-score [3],z-score [4],z-score [5],z-score [6],z-score [7],z-score [8],z-score [9],z-score [10]
COc1ccc(O[C@H]2C=C[C@@H](c3ccccc3)O[C@@H]2COC(=O)CCC(C)=NOC[C@@H](O)[C@H]2O[C@@H]3OC(C)(C)O[C@@H]3[C@H]2O)cc1,-1.89 (inactive),0.0004,4.09 (inactive),1.12 (inactive),1.11 (inactive),0.662 (inactive),0.332,-1.42 (inactive),0.0675 (inactive),-1.42
CCN1C(=O)[C@@H]2[C@H]3C(=CC[C@@H]2C1=O)C1(OCCCO1)[C@H]1O[C@H]1[C@H]3O,-0.721 (inactive),0.167,27.2 (active),12.1 (active),1.38 (inactive),1.18 (inactive),-0.295,0.104 (inactive),-5.5 (inactive),-5.86
CCCNC(=O)OC[C@H]1O[C@H](c2ccccc2)C=C[C@@H]1Oc1ccc(OC)cc1,0.604 (inactive),-0.092,0.906 (inactive),0.141 (inactive),-0.353 (inactive),0.0261 (inactive),0.136,1.35 (inactive),-0.438 (inactive),-1.9
CCOC(=O)[C@H](Cc1ccccc1)NC(=O)CCC1CC(OC(=O)NCCc2ccc(F)cc2)CC2(CCCC(COC(=O)NCCc3ccc(Cl)cc3)O2)O1 (stereo not given in full),0.0991 (inactive),-0.0244,1.13 (inactive),-0.525 (inactive),0.056 (inactive),0.126 (inactive),0.406,0.526 (inactive),0.311 (inactive),1.13
CO[C@H]1COC(=O)[C@@H](C)COC(=O)[C@@H](OCc2ccccc2)C=C[C@@H]1C,-0.303 (inactive),-0.235,-0.347 (inactive),0.32 (inactive),0.328 (inactive),-0.0659 (inactive),-0.286,0.237 (inactive),0.566 (inactive),-0.609
CC1O[C@H]2C3=C(C(=O)[C@@H]4O[C@@H]4[C@H]3O)[C@@H]1C1[C@@H](C)OC=C3[C@H](O)C4O[C@@H]4C(=NOCc4ccccc4)[C@]312 (stereo not given in full),-0.259 (inactive),-0.184,1.3 (inactive),0.184 (inactive),0.0322 (inactive),0.0995 (inactive),-0.871,0.32 (inactive),0.584 (inactive),0.445
COC(=O)[C@H]1[C@@H](O)[C@@]2(O)c3ccccc3O[C@@]2(c2ccccc2)[C@@H]1c1ccccc1,-0.262 (inactive),-0.193,0.249 (inactive),0.454 (inactive),0.296 (inactive),0.148 (inactive),0.0192,-0.481 (inactive),0.526 (inactive),0.152
CC(C)CCN1CCc2nc(COc3ccccc3)c3c(c2C1)CO[C@@H](C)C3,-0.152 (inactive),0.0768,3.22 (inactive),0.326 (inactive),0.331 (inactive),0.101 (inactive),-0.356,1.2 (inactive),0.131 (inactive),0.242
CC(C)(C)N1C(=O)[C@H]2[C@H]3[C@H](O)C=CC(=O)[C@@H]3CC[C@H]2C1=O,-0.0926 (inactive),-0.286,-0.007 (inactive),-0.566 (inactive),-0.562 (inactive),-0.43 (inactive),0.0787,0.497 (inactive),-1.67 (inactive),-0.47
CC(C)=CCCC(C)=CCON=C1C[C@@H](O)[C@@H](O)[C@@H]2[C@@H]3C(=O)N(C4CCCCC4)C(=O)[C@@H]3CC[C@@H]12,-0.734 (inactive),-0.147,2.18 (inactive),0.677 (inactive),-0.25 (inactive),0.525 (inactive),-0.367,0.606 (inactive),0.435 (inactive),-0.18
